# MPTP block – blocks calcium-induced mitochondrial swelling | isolated mouse mitochondria, Ca2+ swelling absorbance, 30 min | inhibition, % at 10 µM | 1.4% of 360,000 active | AID 602449;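 active = inhibition of 50% or more, scaled per plate between neutral and stimulator controls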;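 note: 0% = DMSO wells given calcium and 100% = 1 mM EGTA wells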
# ADAM10 inh – inhibits human ADAM10; O14672; recombinant ADAM10, EDANS/DABCYL FRET peptide cleavage, 3 h; inhibition, % at 7 µM; 0.62% of 370,000 active;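 active = inhibition above a per-campaign cutoff equal to the mean of compounds falling between control-based bounds plus 3 SD, cut at about 20% in these data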;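 note: 0% = DMSO wells while the 100% control is not disclosed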
# Target sequence (O14672 214-748 limits assumed): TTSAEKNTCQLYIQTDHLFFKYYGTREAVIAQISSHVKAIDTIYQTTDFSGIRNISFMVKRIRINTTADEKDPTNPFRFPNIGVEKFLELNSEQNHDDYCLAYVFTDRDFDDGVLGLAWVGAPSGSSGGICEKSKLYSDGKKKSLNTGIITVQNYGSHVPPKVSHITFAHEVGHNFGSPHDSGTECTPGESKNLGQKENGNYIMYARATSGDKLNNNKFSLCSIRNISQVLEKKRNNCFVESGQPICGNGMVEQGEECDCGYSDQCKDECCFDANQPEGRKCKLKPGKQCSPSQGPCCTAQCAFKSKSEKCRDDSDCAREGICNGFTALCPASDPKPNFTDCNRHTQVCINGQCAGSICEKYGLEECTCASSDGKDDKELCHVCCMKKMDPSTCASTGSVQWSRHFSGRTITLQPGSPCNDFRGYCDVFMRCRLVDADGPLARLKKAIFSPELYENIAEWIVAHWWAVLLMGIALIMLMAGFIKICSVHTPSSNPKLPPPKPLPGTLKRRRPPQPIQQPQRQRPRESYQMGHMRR
# ADAM17 inh – ADAM17 inhibition, QFRET primary screen; P78536; recombinant ADAM17, EDANS/DABCYL FRET peptide cleavage; 0.83% of 370,000 active; inhibition, % at 6.95 µM;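 active = inhibition above the mean of compounds lying between control limits plus 3 SD, set per campaign, cut at about 8.5% in these data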;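 note: 0% = DMSO-only wells as the low control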
# proKLK7 act – proKLK7 (human) activation, primary screen | purified proKLK7, EDANS-DABCYL substrate fluorescence; 100% is mature enzyme control, 0% vehicle | activation, % at 7 µM | 0.9% of 370,000 active | AID 652039;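 active = activation above the mean of all tested compounds plus 3 SD, computed per campaign excluding outliers beyond control limits, cut at about 13% in these data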
# Pemphigus Ab inh – blocks pemphigus antibody binding to human desmoglein-3. DSG3-coupled beads, scFv-anti-DSG3-GFP binding, flow cytometry; hits give low values. 0.48% of 310,000 active. AID 588358. binding (percent of control), % at 10 µM;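 active = binding more than 3 SD below its plate's average and above zero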;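 note: hits lower antibody fragment binding to DSG3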
# rCAG binder – r(CAG) repeat RNA binding | TO-PRO-1 dye displacement fluorescence | inhibition, % at 3 µM | 1.3% of 370,000 active | AID 651821;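 active = inhibition above the plate cutoff, the mean of all test compounds on that plate plus 3 SD, cut at about 35% in these data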;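 note: 0% = DMSO alone and 100% = 100 µM mitoxantrone as full dye displacement; higher means more dye released from RNA so lower well fluorescence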
# KLK7 act conf – proKLK7 activation, confirmation; 68% of 3,200 active; shares compounds with proKLK7 act; activation, % at 7 µM; AID 686949; purified proKLK7, EDANS-DABCYL substrate fluorescence; scaled: vehicle 0, mature enzyme 100;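 active = activation, as change over the incubation, above the mean of all tested compounds plus 3 SD, cut at about 13% in these data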
# EDANS interfere – optically interferes with EDANS-DABCYL signal, flagging KLK7 hits | EDANS-DABCYL substrate fluorescence interference, no enzyme, 4 h; solvent 0%, active enzyme control 100% | activation, % at 7 µM | shares compounds with proKLK7 act | 80% of 3,200 active;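 active = activation above the all-compound mean plus 3 SD, ignoring values outside control-based bounds, cut at about 4.8% in these data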;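 note: value is the 4 h activation minus the activation read at time zero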
# The depositor's hits bear a star; i = inactive; . = no result given. Sampled rows, rich in hits. Any-hit rate of the full collection: about 4.7%.
SMILES,MPTP block,ADAM10 inh,ADAM17 inh,proKLK7 act,Pemphigus Ab inh,rCAG binder,KLK7 act conf,EDANS interfere
CC(C)(C)OC(=O)C(Oc1ccccc1[N+](=O)[O-])C(=O)OC(C)(C)C,6,-17,-4,325*,.,-2,217*,205*
COCCCn1c(C(=O)N2CCOCC2)cc2c(=O)n3cccc(C)c3nc21,-1,i,-410,19*,111,-7,17*,18*
COc1ccc(-c2c(-c3ccc(OCC(=O)NN)cc3O)n[nH]c2C)cc1OC,1,12,1,0,116,7,.,.
N#CC1=C(N)C(C#N)(C#N)[C@H](c2ccncc2)[C@H]2CN(C(=O)OCc3ccccc3)CC=C12,-1,-282,-100,31*,105,3,27*,21*
CCOC(=O)c1c(SCC(=O)Nc2nccs2)nc(C)c(C)c1C,-1,-49,-22,79*,102,-8,61*,58*
CN(C)c1cccc(NC(=O)C2Cc3c(-c4ccc(Cl)cc4)ccnc3O2)c1 (centres undefined),1,16,3,1,.,8,.,.
COc1ccc(NC(=O)CC(=O)Nc2ccc(OC)cc2)cc1,1,-2,-5,0,117,-1,.,.
CCN(CC)CCn1cnc2c([nH]c3cccc(OC)c32)c1=O,-4,i,-364,67*,95,-2,28*,31*
COC(=O)c1cn(C(=O)c2ccc(OC)cc2)c2ccccc12,0,-2,-1,1,111,-2,.,.
CCOC(=O)c1c(NC(=O)c2ccco2)n(C2CCCCC2)c2nc3ccccc3nc12,0,i,-180,21*,120,4,-19,-28
CCC1CCc2c(sc(NC(=O)c3ccco3)c2C(N)=O)C1 (centres undefined),1,-26,-8,91*,105,12,-13,-16
CCOC(=O)CC(=O)CSc1nc(-c2cccnc2)cc(C)c1C#N,0,-14,-9,34*,.,2,116*,123*
Cc1ccc(-c2nc(=O)[nH]c3ccccc23)cc1,1,-238,-88,14*,108,1,16*,19*
O=Nc1ccc(Cl)cn1,.,-43,-11,1,.,4,.,.
COc1cc(OC)c(/C=N/NC(=O)c2ccncc2)c(OC)c1,0,0,-1,14*,110,4,8,9.1*
CCCCNc1c(-c2ccc(OC)c(SC3CCCCC3)c2)nc2cc(C)ccn12,44,-178,-63,-135,112,-3,.,.
CCC(C)N(C(=O)Cn1cnc2c1c(=O)n(C)c(=O)n2C)C1CCS(=O)(=O)C1 (centres undefined),0,0,-6,0,105,-1,.,.
COC(=O)C1=C(C)N(Cc2ccccc2C(F)(F)F)C(=NCc2ccc(OC)cc2)NC1c1cccc(Cl)c1 (centres undefined),.,-4,-2,0,.,4,.,.
COc1ccc2cc(C(=O)C3CCCN(Cc4ccccn4)C3)ccc2c1 (centres undefined),1,i,-270,39*,109,-7,-6,1
CCOC(=O)[C@@]12CCCC3=C1N(CCC3)C(=O)[C@H]2CC(=O)N1CCCCC1,.,-2,-1,0,.,-3,.,.
CCN(CC)CCNC(=O)c1cc2cc3ccc(OC)cc3nc2o1,1,i,i,24*,94,2,76*,84*
O=C(CSc1ccncc1)Nc1ccc(S(=O)(=O)Nc2nccs2)cc1,0,-5,-4,0,88,14,.,.
COc1cccc(-c2cc(C(F)(F)F)c(C#N)c(=O)[nH]2)c1,3,i,i,17*,94,22,40*,51*
C[C@H](NC(=O)C1CCN(S(=O)(=O)c2ccccc2)CC1)C(=O)NC1CC1,0,-14,1,0,104,1,.,.
CCCCNC(=O)c1ccccc1SCc1c(C)noc1C,0,0,0,0,109,-4,.,.
SMILES,MPTP block,ADAM10 inh,ADAM17 inh,proKLK7 act,Pemphigus Ab inh,rCAG binder,KLK7 act conf,EDANS interfere
NS(=O)(=O)c1ccc(N/N=C/c2ccccc2C(=O)O)c([N+](=O)[O-])c1,0,4,2,0,113,5,.,.
Cc1cc(N2CCN(CC(C)(C)O)C[C@@H]2C)ccc1N1CCN(Cc2ccccc2)[C@@H](C)C1,.,-21,-6,1,.,1,.,.
COC(=O)Cc1cc(=O)oc2cc(O)ccc12,-2,i,i,50*,105,0,75*,69*
COc1cc(/C=C(\C#N)c2nc3ccccc3s2)cc([N+](=O)[O-])c1O,36,4,-2,0,75,33,.,.
S=C(NCCc1ccccc1)Nc1ccccc1N1CCOCC1,1,0,-1,0,92,-4,.,.
CC(=O)Oc1ccc2c(C)cc(=O)oc2c1,0,i,i,60*,103,1,540*,531*
C/C(=N\NC(=O)c1cccc(S(=O)(=O)N2CCCC2)c1)c1ccc(C)cc1,-3,-3,-1,0,92,-3,.,.
COC(=O)C1=C(C)N(Cc2cccc(C(F)(F)F)c2)C(=NCc2cc(OC)c(OC)c(OC)c2)NC1CCc1ccccc1 (centres undefined),.,0,0,1,.,9,.,.
Cc1oc(-c2ccc(Cl)cc2)cc1C(=O)NC1CCN(Cc2ccccc2)CC1,0,6,2,0,109,-3,.,.
COc1ccc(-c2ccnc3nc(/N=C/N(C)C)nn23)cc1,.,i,i,44*,.,-4,66*,63*
CCCCCCC12Cc3cc(OC)c(OC)cc3C(O1)c1c(cc(C)oc1=O)O2 (centres undefined),.,-18,-7,1,.,13,.,.
N#Cc1c(N)n(-c2ccc(C(=O)O)cc2)c2nc3ccccc3nc12,3,i,i,69*,89,-4,79*,79*
CC(=O)Oc1cc2oc(=O)cc(C)c2cc1OC(C)=O,3,i,i,68*,99,2,77*,90*
CC(=O)Oc1ccc2c3c(c(=O)oc2c1)CCCC3,1,i,i,495*,102,3,688*,685*
COc1ccc(C(CNCC(O)COc2c(C)ccc(C)c2C)N(C)C)cc1 (centres undefined),3,-6,-1,0,108,-5,.,.
COc1cccc2c(=S)c(CCC(C)=O)c(C)[nH]c12,0,-362,-119,21*,94,5,22*,24*
COc1cccc(C(=O)N2CCC(Oc3cccnc3)CC2)c1,.,-3,-3,0,.,1,.,.

# Compound activity: PubChem, several laboratories
